According to PubChem BioAssay:

Experiments:
[1] = test system: Botulinum neurotoxin type F light chain protease (Clostridium botulinum); test: Clostridium botulinum type F light chain protease inhibitors, microsphere substrate cleavage, validation (AID 588459); conditions: multiplex microsphere protease substrate cleavage assay, flow cytometry; at 10 µM; hits give high values
[2] = target: Botulinum neurotoxin type A (Clostridium botulinum) (UniProt P0DPI0); test: BoNT/A light chain protease inhibitors, biochemical, multiplex microsphere flow cytometry, validation set (AID 588460); conditions: at 10 µM, hits give high values
Botulinum neurotoxin type A (Clostridium botulinum), sequence (P0DPI0 whole entry, looked up): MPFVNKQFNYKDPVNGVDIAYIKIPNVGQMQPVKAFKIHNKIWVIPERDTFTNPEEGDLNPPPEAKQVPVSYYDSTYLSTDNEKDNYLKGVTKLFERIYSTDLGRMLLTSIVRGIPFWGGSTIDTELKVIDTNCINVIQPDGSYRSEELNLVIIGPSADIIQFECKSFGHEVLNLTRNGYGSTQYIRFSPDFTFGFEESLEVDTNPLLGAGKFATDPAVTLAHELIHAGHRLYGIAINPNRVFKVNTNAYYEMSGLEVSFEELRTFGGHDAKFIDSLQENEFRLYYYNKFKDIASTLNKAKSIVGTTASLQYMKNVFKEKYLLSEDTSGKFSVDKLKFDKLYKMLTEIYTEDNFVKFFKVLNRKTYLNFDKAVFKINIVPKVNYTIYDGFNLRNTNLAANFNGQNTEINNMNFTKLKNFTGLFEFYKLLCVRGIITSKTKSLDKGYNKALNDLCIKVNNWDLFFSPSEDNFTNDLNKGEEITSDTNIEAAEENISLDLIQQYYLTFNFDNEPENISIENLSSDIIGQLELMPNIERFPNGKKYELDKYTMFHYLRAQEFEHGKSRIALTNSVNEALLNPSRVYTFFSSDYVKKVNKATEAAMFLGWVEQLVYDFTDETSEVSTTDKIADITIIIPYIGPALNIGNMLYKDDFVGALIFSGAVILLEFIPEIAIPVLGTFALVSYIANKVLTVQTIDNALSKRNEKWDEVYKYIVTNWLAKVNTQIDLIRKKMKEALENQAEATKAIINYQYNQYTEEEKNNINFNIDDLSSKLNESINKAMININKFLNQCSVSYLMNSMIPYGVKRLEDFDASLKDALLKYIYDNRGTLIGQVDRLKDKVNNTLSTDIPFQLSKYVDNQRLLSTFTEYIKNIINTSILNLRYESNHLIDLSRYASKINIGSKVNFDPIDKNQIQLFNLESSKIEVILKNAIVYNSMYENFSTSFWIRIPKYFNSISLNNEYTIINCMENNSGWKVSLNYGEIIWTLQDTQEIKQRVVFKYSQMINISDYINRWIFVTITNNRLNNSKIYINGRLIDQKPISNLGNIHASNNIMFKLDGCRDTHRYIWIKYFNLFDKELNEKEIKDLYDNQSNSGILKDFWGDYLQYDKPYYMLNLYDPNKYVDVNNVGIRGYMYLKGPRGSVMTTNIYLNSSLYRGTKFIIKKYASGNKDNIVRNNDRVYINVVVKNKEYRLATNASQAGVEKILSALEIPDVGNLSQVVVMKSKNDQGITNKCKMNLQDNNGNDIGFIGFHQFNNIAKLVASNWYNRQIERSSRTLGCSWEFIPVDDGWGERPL

[3] = target: Lethal factor (Bacillus anthracis) (UniProt P15917); test: Bacillus anthracis lethal factor inhibition, microsphere flow cytometry protease assay, validation at 10 µM (AID 588461); conditions: multiplex microsphere protease cleavage assay, hits give high values
Lethal factor (Bacillus anthracis), sequence (P15917 whole entry, looked up): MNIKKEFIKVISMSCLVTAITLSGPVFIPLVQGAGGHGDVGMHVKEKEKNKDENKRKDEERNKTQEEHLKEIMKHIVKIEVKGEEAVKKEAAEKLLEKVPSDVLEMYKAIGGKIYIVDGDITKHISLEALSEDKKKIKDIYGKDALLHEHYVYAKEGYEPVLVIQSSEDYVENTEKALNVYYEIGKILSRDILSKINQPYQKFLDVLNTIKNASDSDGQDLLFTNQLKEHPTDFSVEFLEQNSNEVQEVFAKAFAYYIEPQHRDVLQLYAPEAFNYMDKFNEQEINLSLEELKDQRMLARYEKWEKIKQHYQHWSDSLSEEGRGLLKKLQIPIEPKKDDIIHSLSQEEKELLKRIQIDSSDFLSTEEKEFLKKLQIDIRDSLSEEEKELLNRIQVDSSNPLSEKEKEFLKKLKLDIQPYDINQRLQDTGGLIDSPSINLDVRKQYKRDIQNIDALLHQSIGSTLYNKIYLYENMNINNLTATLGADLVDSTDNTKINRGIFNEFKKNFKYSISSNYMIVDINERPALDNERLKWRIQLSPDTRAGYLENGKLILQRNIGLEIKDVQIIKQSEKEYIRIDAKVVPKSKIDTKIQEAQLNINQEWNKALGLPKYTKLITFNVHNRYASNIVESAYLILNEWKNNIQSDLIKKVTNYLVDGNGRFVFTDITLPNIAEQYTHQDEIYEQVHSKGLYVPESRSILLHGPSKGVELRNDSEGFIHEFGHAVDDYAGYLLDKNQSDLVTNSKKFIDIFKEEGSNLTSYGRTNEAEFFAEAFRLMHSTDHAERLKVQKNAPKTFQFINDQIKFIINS

Measured: inhibition

C=C(C)COc1ccc(-c2nc(N)ncc2-c2ccc(OC)cc2)c(O)c1
inactive: [1] 2.8% | [2] 1.4% | [3] -5.3%

CCOc1ccccc1C(=O)NCCC(=O)O
inactive: [1] 2.8% | [2] 1.9% | [3] 0.2%

CC(=O)O[C@H]1CC[C@H]2[C@@H]3CCc4cc(O)ccc4[C@H]3CC[C@]12C
inactive: [1] -3.4% | [2] -0.9% | [3] -2.4%

Cc1ccccc1C(=O)Oc1ccc(Sc2ccc(O)cc2)cc1
inactive: [1] -2% | [2] -0.4% | [3] -3.8%

c1coc(-c2nnc3n2C2(CCCC2)Cc2ccccc2-3)c1
inactive: [1] 2.5% | [2] -1.4% | [3] -5.9%

CCN(CC)C1=C(Cl)C(=O)C(Cl)C12OCCO2 (stereo unspecified)
inactive: [1] 1% | [2] 0.6% | [3] -1%

COc1cc2c(cc1OC)C(=S)NC(C)(C)C2
inactive: [1] 2.8% | [2] -0.8% | [3] 2.9%

CC(=O)Nc1ccccc1O
inactive: [1] 1.5% | [2] -1.1% | [3] -1.7%

CN(C)CCOC(c1ccccc1)c1ccccc1
inactive: [1] -0.7% | [2] 0.3% | [3] -5%

CC(=O)Nc1ccc(OS(=O)(=O)c2c(C)cc(C)cc2C)cc1
inactive: [1] -3.3% | [2] -1% | [3] -0.9%

COc1ccc2cc[nH]c2c1
inactive: [1] -1.5% | [2] -0.4% | [3] 2.8%

CC(=O)c1cc2c(cc1NC(=O)c1ccco1)OCCO2
inactive: [1] -1.7% | [2] -1.3% | [3] -1.9%
